Compound activity (PubChem)
SMN2 splice up = qHTS Assay for Enhancers of SMN2 Splice Variant Expression | HEK293 SMN2-luciferase splicing reporter, luminescence, 30-36 h | Potency, µM (top dose mostly 46.1 µM), for inactives: top-dose activity change, positive = activation, most hits filed as activators | actives 2.8% (n = 210,000); also: % of control where 0% means no effect; nearly all actives have a fitted effect of over 55% in size
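HEK293 cells carry an SMN2 minigene-luciferase reporter in which exon 7 inclusion puts luciferase in frame. Cells were seeded at 2000 cells/well, attached for 10-12 hours, then exposed to compounds for 30-36 hours at 37C before ONE-Glo luminescence.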
Rab9 prom act = qHTS Assay for Rab9 Promoter Activators; actives 2.8% (n = 320,000); AID 485297, 2010; Huh7 Rab9 promoter-luciferase reporter, luminescence, 24 h; Potency, µM (doses to about 9.22 µM), for inactives: at the highest dose activation, negative = inhibition, actives largely listed as activators; also: % of control where 0% means no effect; nearly all actives have a fitted effect of over 60% in size
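Quantitative HTS format; Huh7 Rab9-luciferase reporter cells (1500/well) receive compound 2 h post-plating, incubate 24 h at 37 °C, then get luciferase reagent for 10 min before luminescence reading.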
KinaseGlo FLuc = Counterscreen for Luciferase (Kinase-Glo TM) Inhibition. actives 0.28% (n = 200,000). Potency, µM (highest dose often 38.3 µM), without a hit: at the highest dose activity change, negative = inhibition, hits mostly inhibitors. Kinase-Glo luciferase, ATP luminescence, 8 min; also: % is scaled to controls: 0 for no effect and ±100 for the full control effect; nearly all actives have a fitted effect of over 60% in size
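Substrate mix (final 50 mM imidazole pH 7.2, 50 mM KCl, 7 mM MgCl2, 10 uM ATP, 0.01% Tween 20, 0.05% BSA) plus pin-tool compound, then Kinase-Glo detection mix; 8 min ambient, luminescence read.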
ELG1 genotoxic = qHTS screen for small molecules that induce genotoxicity in human embryonic kidney (HEK293T) cells expressing luciferase-tagged ELG1 | Potency, µM (titrated, usually from 46 µM), for the others: top-dose activity change, positive = activation, most hits filed as activators | actives 1.3% (n = 330,000) | AID 504466, 2011 | HEK293T ELG1-luciferase reporter, luminescence, 16 h; also: % of control where 0% means no effect; nearly all actives have a fitted effect of over 60% in size
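HEK293T cells expressing luciferase-tagged ELG1 were exposed to compound or DMSO vehicle for 16 hr at 37 °C and 5% CO2. Luciferase activity was then measured with ONE-Glo after 30 min at room temperature.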
NPC1 promoter act = qHTS Assay for NPC1 Promoter Activators; Huh7 NPC1 promoter luciferase reporter, 24 h; actives 2.4% (n = 320,000); AID 485313, 2010; Potency, µM (doses to about 9.22 µM), for the others: at the highest dose activation, hits mostly activators; also: % of control where 0% means no effect; nearly all actives have a fitted effect of over 60% in size
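Luciferase expression driven by the NPC1 promoter was measured in stably transfected Huh7 cells after a 24 h compound incubation, using a luciferase reagent and a luminescence read.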
FLuc modulator = qHTS profiling assay for firefly luciferase inhibitor/activator using purifed enzyme and Km concentrations of substrates (counterscreen for miR-21 project); purified FLuc, Km substrates, luminescence inhibition; actives 6.9% (n = 360,000); Luciferin 4-monooxygenase (Photinus pyralis), P08659; Potency, µM (highest dose often 57.5 µM), inactives show top-dose activity change, negative = inhibition, hits mostly inhibitors;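 also: plate controls were vehicle for no effect and reference inhibitor for full effect; nearly all actives have a fitted effect of over 55% in size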
Target sequence (P08659 whole entry, looked up): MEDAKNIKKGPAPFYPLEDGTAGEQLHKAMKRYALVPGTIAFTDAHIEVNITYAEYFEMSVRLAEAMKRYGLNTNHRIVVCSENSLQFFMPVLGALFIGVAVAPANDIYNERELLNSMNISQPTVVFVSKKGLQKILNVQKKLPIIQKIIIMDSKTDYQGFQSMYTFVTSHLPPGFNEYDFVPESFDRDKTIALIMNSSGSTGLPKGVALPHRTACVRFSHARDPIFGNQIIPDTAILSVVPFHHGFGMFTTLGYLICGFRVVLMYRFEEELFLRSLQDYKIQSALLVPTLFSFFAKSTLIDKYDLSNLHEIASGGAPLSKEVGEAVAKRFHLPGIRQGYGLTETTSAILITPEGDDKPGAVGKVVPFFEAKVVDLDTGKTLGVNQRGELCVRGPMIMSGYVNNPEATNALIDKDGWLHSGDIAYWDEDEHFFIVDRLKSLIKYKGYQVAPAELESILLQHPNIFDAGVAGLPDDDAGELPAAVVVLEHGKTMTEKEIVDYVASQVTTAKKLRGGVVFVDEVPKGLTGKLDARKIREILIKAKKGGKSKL
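Purified P. pyralis luciferase (10nM final) with 10uM D-luciferin and 10uM ATP (Km levels) in 50mM Tris acetate pH 7.5, 10mM Mg acetate, 0.01% Tween-20, 0.05% BSA; qHTS 6-point titration, ~60 µM downward; luminescence read.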
* = called active by the depositor; ? = inconclusive; / = no result shown; ! = not confirmed by another sample. The list is not random: actives were taken first. Their share in the collection is about 7.5%. Calls follow the shape of the dose curve; as a rule, active = well fitted curve in the direction sought with a large enough effect; inconclusive = small, poorly fitted or top-dose-only effect, or another doubt; inactive = no such curve, though single readings can be large; an effect the other way counts as inactive or inconclusive. Potency is read from the fitted curve at half-maximal effect.

SMILES | SMN2 splice up | Rab9 prom act | KinaseGlo FLuc | ELG1 genotoxic | NPC1 promoter act | FLuc modulator
O=C(CSc1nnc(NC(=O)Nc2ccccc2)s1)Nc1cccc(F)c1 | / | / | / | / | / | 1.5µM*
CC(C)Cc1cc(C(=O)NCc2cccnc2)no1 | 11% | 9% | -4% | 22% | 10% | -14%
O=C(NNC(=O)c1ccccc1OCc1ccc(F)cc1)c1ccccc1O | / | -37% | / | -2% | -28% | 27µM*
Cc1ccc(O)c(C=Nc2cc(C)ccc2O)c1 | 17% | 0% | -1% | 0% | 0% | -7%
CCOc1ccc(CC(=O)NCCS(=O)(=O)N2CCN(c3ccccc3OC)CC2)cc1 | / | / | / | / | / | -6%
Cc1cc(C(=O)OCC(=O)c2ccc(Br)s2)no1 | -7% | 0% | 10% | 0% | -10% | 9.5µM*
CCC(CO)NC(=O)C(=O)Nc1c2c(nn1-c1ccc(F)cc1)CSC2 (stereo unspecified) | / | / | / | / | / | -15%
O=C(NCCc1ccc(F)cc1)c1ccc2c(=O)n3c(nc2c1)CCC3 | / | 3.5µM* | / | 15% | 29% | ?
CCNC(=O)NC(=O)COC(=O)c1ccccc1SCC(=O)NC(=O)NCC | 8.9µM* | 2.8µM* | -23% | ? | 1.6µM* | 5.4µM*
COC(=O)COc1cccc(NC(=O)c2cccc(C)c2)c1 | 8% | -3% | 1% | 3% | 1% | ?
O=S1(=O)c2ccccc2N(Cc2ccccc2)c2ccccc21 | / | / | / | / | / | -18%
CCOCCCNC(=O)c1cc(=O)[nH]c2ccc(S(=O)(=O)N3CCCC3)cc12 | -3% | / | / | / | / | 3%
COc1ccc(-n2c(=O)c3ccc(C(=O)NCc4ccc(C)cc4)cc3n(CC(=O)Nc3cccc(F)c3)c2=O)cc1 | 5% | / | / | / | / | -2%
Cc1cccc(OC(=O)c2cc(-c3ccc4c(c3)OCCO4)on2)c1 | / | / | / | / | / | 4.8µM*
OC(COc1ccc2ccccc2c1Cl)CN1CCOCC1 (stereo unspecified) | ? | ? | 11% | ? | ? | 17µM*
COc1cc(CN(C(=O)c2cc3ccccc3oc2=O)C2CCS(=O)(=O)C2)cc(OC)c1OC (stereo unspecified) | 2% | 0% | / | 3% | -1% | -17%
COc1ccc(N2CCN(CC(O)COc3ccccc3C(C)(C)C)CC2)cc1 (stereo unspecified) | -26% | / | / | / | / | -16%
COc1ccc(-c2nc3c(-c4ccccc4)cnn3cc2C)cc1F | / | 21% | 5% | 7% | 11% | -16%
O=C(C#Cc1ccccc1)Nc1ccc(F)cc1 | / | 12% | / | 10% | 16% | 12µM*
Cc1ccc(/C=N/Nc2ccc(C(=O)O)cc2)s1 | -98% | ? | ? | ? | ? | 0.54µM*
Cc1ccc(C(=O)CSc2nc(C)cc(C)c2C(=O)Nc2cccc(C)c2)cc1 | / | / | / | / | / | -13%
O=C(NCCc1ccc(Cl)cc1)c1cnc2sc(N3CCOCC3)nn2c1=O | / | / | / | / | / | 3%
O=C(Nc1nc(-c2ccccn2)cs1)c1cc2ccccc2o1 | -77% | 4% | -20% | -8% | 9% | 5.4µM*
O=C(NCC1CCCO1)c1ccc(COc2ccc(Cl)cc2)cc1 (stereo unspecified) | -46% | -3% | -1% | -5% | -1% | -11%
COc1ccc2c(=O)c(-c3ccccc3)coc2c1 | 11µM* | 0.79µM* | 2.8µM*! | 1% | 0.71µM* | 3µM*
SMILES | SMN2 splice up | Rab9 prom act | KinaseGlo FLuc | ELG1 genotoxic | NPC1 promoter act | FLuc modulator
O=C(NCCCO)c1ccc2nc(-c3ccco3)c(-c3ccco3)nc2c1 | -17% | 2% | -5% | -6% | 0% | 19µM*
Cc1cc(C)c2c(N)c(C(=O)c3ccccc3)oc2n1 | -7% | / | -2% | / | / | 24µM*
CC(=O)c1cccc(NC(=O)CCCN2C(=O)COc3ccc(C)cc32)c1 | -3% | / | / | / | / | 2%
Cc1cnc(NC(=O)c2ccc3c(c2)OCCO3)s1 | / | 0.1µM* | / | ? | ? | 0.11µM*
O=C(Nc1nc2ccc(F)cc2s1)c1cccs1 | 3.2µM* | 1.1µM* | -28% | ? | 3.2µM* | 2.4µM*
CCCCN(CC)C(=O)Cn1ncc2c3ccccc3n(CCC)c2c1=O | / | 2% | / | -7% | -1% | 0%
CNc1ncnc2c1ncn2[C@@H]1O[C@H](COP(=O)(O)O)[C@@H](O)[C@H]1O | -2% | / | / | / | / | /
Fc1ccc(/C=N/Nc2ccccn2)cc1 | 81% | 3.5µM* | -6% | ? | 28% | 11µM*
O=C(OCC(=O)N1CCC(Cc2ccccc2)CC1)c1ccccc1F | / | 2% | / | 3% | 1% | 4.3µM*
Cn1c(C(=O)NCCc2c[nH]c3ccccc23)cc2sccc21 | 25% | ? | 2% | 15µM* | ? | 12µM*
Cc1ccccc1-c1nn2c(=O)cc(CN3CCN(S(=O)(=O)c4ccc(Cl)cc4)CC3)nc2s1 | / | / | / | / | / | -5%
O=C(O)/C=C/c1cn(-c2ccccc2)nc1-c1ccccc1 | / | 9% | / | -1% | -1% | 13µM*
COc1ccc(OCc2cc(C(=O)NC3Cc4ccccc4C3)no2)c(Cl)c1 | / | -10% | / | -5% | -24% | 3%
CCC(C)NC(=O)c1ccc2c(c1)N(Cc1ccccc1)C(=O)c1ccccc1S2(=O)=O (stereo unspecified) | 1% | / | / | / | / | 1%
Cc1cc(C)cc(NC(=O)c2cc(Cl)sc2Cl)c1 | 2% | -1% | 1% | -1% | 2% | ?
CCOC(=O)c1cccc(NC(=O)CCn2nc(C)c3c(C)n(-c4ccccc4)nc3c2=O)c1 | / | / | / | / | / | 0%
Cc1ccc(NC(=O)NCCOCCn2c(=O)oc3ccccc32)cc1C | -16% | / | / | / | / | -12%
Oc1c(-c2cc(-c3ccco3)[nH]n2)ccc2ccccc12 | 14µM* | 3.2µM* | -2% | ? | 3.2µM* | ?
O=C1C2C3C=CC(C3)C2C(=O)N1/N=C/c1cn(Cc2ccccc2)c2ccccc12 (stereo unspecified) | -5% | 6% | -3% | 11% | 5% | ?
CCOC(=O)c1ccc(CN(Cc2ccc(F)cc2)S(=O)(=O)c2ccc(F)c(C(=O)Nc3ccc(Cl)cc3F)c2)cc1 | / | / | / | / | / | -2%
O=C(O)c1ccc(Cl)c(S(=O)(=O)Nc2ccccc2F)c1 | / | / | 1% | / | / | /
CCOC(=O)c1ccc(-c2ccc(/C=N/NC(=O)Cc3nnc(N)s3)o2)cc1 | / | 3.2µM* | / | 14% | 2.5µM* | ?
